Only some compounds are listed: those with a hit (about 7.3% of all), similar ones and a draw of the others.
p53 reactivator = mutant p53 re-activation in reporter cells; H1299 p53-A138V BP100-luciferase reporter, luminescence, 24 h; Potency, µM (doses to about 92.2 µM), for the others: at the highest dose activity change, positive = activation, hits mostly activators; 320,000 tested, 0.063% active; AID 504706; further: % of control where 0% means no effect; nearly all actives have a fitted effect of over 45% in size
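p53-null H1299 cells stably carrying temperature-sensitive p53-A138V and a BP100-luciferase reporter were pinned with compounds (4-point, 1:5 series) and held 24 hrs at 37 deg C. Luminescence was read 10 min after detection reagent.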
SMN2 splice enh = enhancers of SMN2 splice variant expression; HEK293 SMN2-luciferase splicing reporter, luminescence, 30-36 h; Potency, µM (doses to about 46.1 µM), for inactives: top-dose activity change, positive = activation, actives largely listed as activators; 210,000 tested, 2.8% active; further: % of control where 0% means no effect; nearly all actives have a fitted effect of over 55% in size
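HEK293 cells carry an SMN2 […]–luciferase reporter in which exon 7 inclusion puts luciferase in frame. Cells were plated 10-12 h before compound addition, then incubated 30-36 h at 37C. ONE-Glo luminescence was read; sodium butyrate at 4.5 mM final served as control.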
FLuc modulator = firefly luciferase modulation, counter-screen for miR-21 project; AID 588342; Potency, µM (top dose mostly 57.5 µM), inactives show at the top dose activity change, negative = inhibition, hits mostly inhibitors; 360,000 tested, 6.9% active; purified FLuc, Km substrates, luminescence inhibition; P08659;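 further: plate controls were vehicle for no effect and reference inhibitor for full effect; nearly all actives have a fitted effect of over 55% in size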
Target sequence (P08659 whole entry, looked up): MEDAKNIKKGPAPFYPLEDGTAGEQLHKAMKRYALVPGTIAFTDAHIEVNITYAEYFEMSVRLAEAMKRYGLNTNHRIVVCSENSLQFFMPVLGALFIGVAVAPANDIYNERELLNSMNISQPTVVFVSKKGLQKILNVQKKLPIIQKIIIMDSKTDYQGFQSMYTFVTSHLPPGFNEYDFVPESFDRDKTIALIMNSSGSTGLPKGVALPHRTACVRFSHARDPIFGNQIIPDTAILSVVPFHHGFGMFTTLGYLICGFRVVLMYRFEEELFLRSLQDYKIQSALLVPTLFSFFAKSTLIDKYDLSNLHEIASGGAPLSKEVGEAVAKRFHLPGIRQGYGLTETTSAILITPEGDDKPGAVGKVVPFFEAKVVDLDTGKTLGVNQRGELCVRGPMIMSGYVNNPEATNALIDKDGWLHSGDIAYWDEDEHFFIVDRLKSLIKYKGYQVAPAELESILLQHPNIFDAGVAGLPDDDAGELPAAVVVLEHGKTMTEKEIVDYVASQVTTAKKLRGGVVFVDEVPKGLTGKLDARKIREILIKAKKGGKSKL
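Purified P. pyralis luciferase (10nM final) with 10uM D-luciferin and 10uM ATP (Km levels) in 50mM Tris acetate pH 7.5, 10mM Mg acetate, 0.01% Tween-20, 0.05% BSA; qHTS 6-point titration, ~60 µM downward; luminescence read.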
Rab9 promoter act = activates the Rab9 promoter. Huh7 Rab9 promoter-luciferase reporter, luminescence, 24 h. Potency, µM (top dose mostly 9.22 µM), inactives show at the top dose activation, negative = inhibition, most hits filed as activators. 320,000 tested, 2.8% active. AID 485297; further: % of control where 0% means no effect; nearly all actives have a fitted effect of over 60% in size
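Huh7 cells stably carrying Rab9 promoter–luciferase reporter, plated 1500 cells/well, compound added after 2 h and incubated 24 h at 37 °C; luciferase luminescence then read after 10 min with detection reagent.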
ELG1 genotox = genotoxicity induction in ELG1-luciferase HEK293T cells; HEK293T ELG1-luciferase reporter, luminescence, 16 h; Potency, µM (top dose mostly 46 µM), without a hit: at the highest dose activity change, positive = activation, hits mostly activators; 330,000 tested, 1.3% active; further: % of control where 0% means no effect; nearly all actives have a fitted effect of over 60% in size
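Quantitative HTS format in 1536-well plates. HEK293T ELG1-luciferase reporter cells receive test compound and are incubated 16 hr at 37 °C, 5% CO2; ONE-Glo added, 30 min room temperature, then luminescence read.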
NPC1 promoter act = activates the NPC1 promoter. Huh7 NPC1 promoter luciferase reporter, 24 h. Potency, µM (highest dose often 9.22 µM), inactives show at the top dose activation, hits mostly activators. 320,000 tested, 2.4% active. AID 485313; further: % of control where 0% means no effect; nearly all actives have a fitted effect of over 60% in size
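Luminescence read-out of NPC1 promoter-driven luciferase in stably transfected Huh7 cells; compounds delivered in DMSO and left 24 h at 37C, 5% CO2, qHTS titration format.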
* marks the source's active call; other numbers are inactive results; ? = inconclusive; nt = no result given; [ ] = remark or other dose. The call rests on the fitted dose curve; in most records, active means well fitted curve in the direction sought with a large enough effect; inconclusive means small, poorly fitted or top-dose-only effect, or another doubt; inactive means no such curve, though single readings can be large; an effect the other way counts as inactive or inconclusive. Potency means the concentration at half of the fitted maximal effect.

SMILES	p53 reactivator	SMN2 splice enh	FLuc modulator	Rab9 promoter act	ELG1 genotox	NPC1 promoter act
O=C(N/N=C/c1c[nH]c2ccccc12)C1CC1(c1ccccc1)c1ccccc1 (stereo unspecified)	0.7%	nt	-0.2%	2.0%	-7.7%	-0.9%
O=C(NNc1nc2cc3c(cc2s1)OCO3)c1ccccc1	?	21.5%	?	-1.1%	8.7%	0.7%
CCN(CCCNC(=O)c1cc2cc3ccc(OC)cc3nc2s1)c1ccccc1	nt	12.2%	-1.9%	-4.8%	nt	-3.3%
COc1ccc(NC(=O)C(C)N2Cc3ccccc3C2=O)cc1OC (stereo unspecified)	nt	nt	1.0%	nt	nt	nt
O=C(N/N=C\c1ccc(-c2ccccc2[N+](=O)[O-])o1)C1COc2ccccc2O1 (stereo unspecified)	1.2%	0.5%	-16.8%	2.7%	-4.1%	4.1%
COC(=O)c1ccc(-n2nnnc2SCC(=O)Nc2cc(OC)ccc2OC)cc1	-0.6%	-10.4%	-2.1%	3.5%	-3.5%	0.6%
Cc1ccccc1N1CCN(S(=O)(=O)c2nnc(NC(=O)c3ccc(C(C)C)cc3)s2)CC1	nt	nt	23.9µM*	nt	nt	nt
COC(=O)c1cn(-c2ccccc2)nc1-c1ccccc1	1.3%	-28.2%	?	2.9%	6.7%	-0.8%
Cc1cccc(Cn2c(SCc3ccc(C(=O)NCc4ccccc4F)cc3)nc3cccnc32)c1	nt	nt	-4.3%	nt	nt	nt
CCOc1ccc(CNC(=O)C2CCCN(S(=O)(=O)c3ccc4c(c3)CCCC(=O)N4)C2)cc1 (stereo unspecified)	nt	nt	-2.5%	nt	nt	nt
O=C(CCl)Nc1ccc(N=Nc2ccccc2)cc1	?	-25.8%	6.01µM*	26.8%	-17.3%	20.7%
CCc1nn2c(=O)cc(COC(=O)CNC(=O)c3ccccc3)nc2s1	nt	nt	-2.2%	nt	nt	nt
O=C(NCc1ccco1)c1ccccc1-c1nc(-c2ccccc2)no1	-0.1%	6.9%	26.9µM*	0.2%	6.3%	1.1%
O=C(Oc1ccccc1C(=S)N1CCOCC1)c1cccc([N+](=O)[O-])c1	-5.0%	nt	-0.5%	-1.0%	0.3%	-0.4%
Cc1cc(C)n2nc(-c3cccc(Br)c3)cc2n1	nt	nt	8.49µM*	?	?	?
CNC(=O)C1CCC(Cn2c(=O)c3sccc3n(CC(=O)Nc3ccc(C)c(F)c3)c2=O)CC1 (stereo unspecified)	nt	nt	-5.7%	nt	nt	nt
COc1ccc2c(c1)cc1c(=O)n(CC(=O)NCCc3ccccc3)nc(C)n12	nt	4.5%	0.1%	nt	nt	nt
CN(CC(=O)Nc1ccccc1Br)C(=O)COc1cccc2c1OC(C)(C)C2	-5.8%	nt	0.5%	-1.4%	14.7%	-4.1%
O=C(Cc1ccccc1[N+](=O)[O-])NCc1ccc(Cl)cc1Cl	?	nt	6.01µM*	3.55µM*	?	3.98µM*
CC(C)c1ccc(/C=C2\CC/C(=C\C=N\N(C)C)C2=O)cc1	-4.9%	12.6µM*	2.39µM*	?	3.26µM*	?
O=C(/C=C/c1ccc(Br)cc1)c1ccco1	?	-2.8%[1.84 µM]	3.38µM*	4.2%	?	0.6%
O=C(Nc1ccc(N=Nc2ccccc2)cc1)c1ccccc1Cl	?	11.2µM*	3.79µM*	2.51µM*	?	1.78µM*
CC(=O)c1ccc2c(c1)Cc1cc(C(C)=O)ccc1-2	?	nt	?	1.78µM*	18.4µM*	2.51µM*
Cc1ccc(C)c(S(=O)(=O)c2nnn3c2nc(N2CCCCC2)c2sccc23)c1	nt	nt	-7.6%	nt	nt	nt
CCOc1ccc2nc(N3C(=O)CNC3=S)sc2c1	?	nt	0.849µM*	0.562µM*	20.6µM*	0.708µM*
SMILES	p53 reactivator	SMN2 splice enh	FLuc modulator	Rab9 promoter act	ELG1 genotox	NPC1 promoter act
Cc1cccc(-n2c(=O)c3c(c4cc(C)ccc4n3C)n(CC(=O)Nc3ccc(C)cc3C)c2=O)c1	nt	nt	0.7%	nt	nt	nt
CCOC(=O)c1sc(NC(=O)c2c(OC)cccc2OC)nc1C	1.2%	1.7%	4.1%[2.3 µM]	22.2%	0.9%	-3.2%
Cc1csc(SCC(=O)Nc2sccc2C(N)=O)n1	4.1%	12.6µM*	?	?	?	?
N/C(=N\OC(=O)c1ccc([N+](=O)[O-])cc1)c1cccnc1	?	nt	2.69µM*	-4.8%	?	-0.8%
COCCNS(=O)(=O)c1cc(F)ccc1OC	-0.1%	3.16µM*	0.5%	-3.6%	-2.9%	1.1%
CCCCN(CC)CCNC(=O)c1cc2c(=O)oc3ccc(C)cc3c2s1	nt	7.3%	-5.0%	nt	nt	nt
COc1cccc(-c2cc(C(=O)NC3CC3)c3ccccc3n2)c1	-5.3%	nt	?	-2.7%	-10.8%	-1.9%
CCCS(=O)c1nc(C)cc(C)c1S(C)(=O)=O (stereo unspecified)	0.4%	0.3%	-0.7%	-3.2%	-1.1%	-4.1%
CCOC(=O)CSc1nc(N)c(C#N)c(CC(C)C)c1C#N	2.5%	-9.0%	2.7%	-1.2%	1.8%	3.6%
Nc1nccs1	nt	0.2%	nt	nt	nt	nt
O=C(COc1ccc(F)cc1)Nc1ccc(Cl)c(-c2nc3ccccc3[nH]2)c1	nt	nt	-13.3%	nt	nt	nt
Cc1ccc(CNC(=O)CCCCCn2c(=O)c3sccc3n(CC(=O)N3CCCCC3C)c2=O)cc1 (stereo unspecified)	nt	9.6%	-5.1%	nt	nt	nt
Brc1ccccc1-c1nnc(COc2cccc3cccnc23)o1	0.7%	?	?	-3.0%	14.9%	1.9%
C[C@@H](NC(=O)c1coc(=O)c(Br)c1)c1ccccc1	-32.7%	12.6µM*	-2.3%	8.2%	20.6µM*	2.0%
COC(=O)c1cccc(NC(=O)c2ccc3c(c2)C(=O)N(C(C)(C)C)C3=O)c1	nt	nt	2.69µM*	?	2.1%	?
C#CCNC(=O)c1ccc(OCc2ccccc2)cc1Cl	-3.4%	-12.7%	?	26.6%	-15.0%	4.6%
COc1cccc(/C=C2/SC(=S)N(CC(=O)NNC(=O)c3ccccc3OC)C2=O)c1	2.8%	nt	13.5µM*	-0.4%	2.9%	-1.9%
CCN(CC)c1ccc(C=C2C(=O)OC(C)(C(C)(C)C)OC2=O)cc1 (stereo unspecified)	1.8%	8.7%	-1.4%	1.6%	1.4%	-4.7%
CCCn1c(SCC(=O)Nc2nc(C)c(C(=O)OC)s2)nnc1C(C)C	1.2%	-8.5%	-1.3%	-2.7%	0.0%	-1.1%
COc1ccccc1/C=C/C=N/n1c(-c2ccccc2)n[nH]c1=S	3.8%	nt	15.1µM*	13.1%	-4.9%	2.3%
Cc1ccsc1/C=N/Nc1nc2ccccc2s1	nt	1µM*	1.69µM*	1.78µM*	1.46µM*	3.55µM*
O=C(N/N=C/c1ccc(Cl)cc1)Nc1ccccc1	11.2%	?	4.26µM*	?	?	?
O=c1c2ccccc2nc2c3ccccc3c(Cl)nn12	2.3%	-64.8%	-1.3%	16.0%	3.4%	-7.7%
O=C(NCc1ccccc1)c1ccc(-c2ccccc2F)o1	?	31.6µM*	13.5µM*	?	13µM*	26.1%
CCOC(=O)c1cc(-c2ccc(OC)cc2)n[nH]1	?	nt	16.9µM*	?	?	?
C[C@H](NS(=O)(=O)c1c(Cl)cccc1Cl)C(=O)NNC(=O)COc1ccccc1F	3.1%	nt	nt	nt	1.4%	nt

Source: PubChem (National Center for Advancing Translational Sciences (NCATS))
